The source of these data is PubChem BioAssay AID2462 (Broad Institute, 2010).

Each structure is given as a SMILES string. Screen size: about 330,000 compounds; about 220 (0.067%) were called active.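 How the source made its calls: active means over half of replicate activation scores above 10%, or exactly half above 10 with the replicate mean above 10; inconclusive means replicate mean below 10 yet half the replicates above 10; inactive means over half of replicates below 10.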 What follows is part of a selection rich in actives, with near analogues and random picks from the rest.

A short description of this assay: caspase 3/7 activation in MEF A1-2A-BIM cells, primary screen, A1 inhibitor project, cell-based, luminescence, HTS (AID 2462). As to conditions: Caspase-Glo 3/7 luminescence, 3 h, stronger effect = higher value, percent of clofoctol response, vehicle zero, concentration not given here.
`COc1cc(C2C(N3C(=O)c4ccccc4C3=O)C(=O)N2c2ccc(C)c(C)c2)cc(OC)c1OC` (stereo not given): the caspase activation is 0.266% (inactive).
For the compound `CCOc1ccc(NC(=O)c2ccc(CSc3nnnn3C)cc2)cc1`, the caspase activation is -1.46% (inactive).
For `COc1cc2c(cc1NC(=O)CN1CCN(S(=O)(=O)c3ccc(F)cc3)CC1)oc1ccccc12` the value was -0.105% (inactive).
For the compound `CC1CCCN(C(C(=O)Nc2ccc(C(C)C)cc2)c2ccc3c(c2)OCO3)C1` (stereo not given), the caspase activation was -0.471% (inactive).
Take `CCCc1cc(C(=O)Nc2ccc(Cl)cn2)cs1`: the caspase activation was -8.84% (inactive).
Consider `O=C1CCC(C(=O)N2CCCCO2)CN1Cc1cccc(C(F)(F)F)c1` (stereo not given), for which the caspase activation is 0.28% (inactive).
In the case of `COc1ccc(CCNc2cc(N3CCN(C(=O)c4ccccc4OC)CC3)ccc2[N+](=O)[O-])cc1OC` it was -0.378% (inactive); in that of `COc1ccccc1CNC(=O)CCCNS(=O)(=O)c1cccc2nsnc12`, 0.433% (inactive); in that of `O=C(c1cc2ccccc2o1)N1CCN(S(=O)(=O)c2ccc(Cl)s2)CC1`, -0.105% (inactive).
Take `O=C(O)c1ccn(COc2ccc(Br)cc2)n1`: the caspase activation was -1.22% (inactive).
In the case of `C#CCOCCOCCOCCNc1nc(N2CCN(C(=O)C([C@@H](C)O)n3cc([C@@H](N)CCCCN)nn3)CC2)nc(N2CCN(C(=O)[C@H](CCCCN)n3cc(CN)nn3)CC2)n1` (stereo not given in full) it was 0.837% (inactive).
For `Cc1[nH]n(-c2ccccc2)c(=O)c1CCOC(=O)c1ccc(C(F)(F)F)cc1` the value was 0.514% (inactive); for `O=C(NCCc1ccco1)C(=O)NCCC1CCCCN1S(=O)(=O)c1ccccc1` (stereo not given), 0.605% (inactive).
In the case of `Cc1cccc(C(=O)NCc2nnc(SC(C)C(=O)Nc3nnc(C)s3)n2C)c1` (stereo not given) it was 0.308% (inactive); in that of `O=C(NNS(=O)(=O)c1c(F)cc(F)c(Cl)c1F)C12CC3CC(CC(C3)C1)C2`, 0.494% (inactive); in that of `O=S(=O)(Nc1ccc(-c2ccc(N3CCOCC3)nn2)cc1)c1cc(Cl)ccc1Cl`, 0.476% (inactive).
For the compound `COc1ccc(C(=O)NCc2ccc(Cl)cc2)cc1S(=O)(=O)N1CCCC1`, the caspase activation is -0.377% (inactive).
Turning to `CC1=C(C(N)=O)C(c2sccc2C)n2nnnc2N1` (stereo not given), the caspase activation is -0.851% (inactive).
For `CC[N+](C)(CC)CCC[n+]1c(-c2ccccc2)c2cc(N)ccc2c2ccc(N)cc21` the value was 2.85% (inactive); for `Cc1ccc(NCc2n[nH]c(=S)n2-c2ccccc2)cc1Cl`, -0.072% (inactive).
As to `O=C(COc1ccc([N+](=O)[O-])cc1Cl)Nc1ccc2[nH]c(=O)[nH]c2c1`, the caspase activation was -0.19% (inactive).
Turning to `Cc1ccc2oc(C(=O)N3CCN(C)C[C@@H]3C(C)C)c(C)c2c1`, the caspase activation was -0.346% (inactive).
For `CCOC(=O)c1sc(N)c(C#N)c1COC(=O)C1=COCCO1` the value was 0.458% (inactive).
Regarding `Cc1cc(C)n(S(=O)(=O)c2cccc([N+](=O)[O-])c2)n1`, the caspase activation was 0.962% (inactive).
Regarding `COc1ccc(C[C@H]2CN3C(=NC[C@H]3C)N2CCNC(=O)CCC2CCCCC2)cc1`, the caspase activation is 0.277% (inactive).
Regarding `O=C(Cn1ccc2cc(S(=O)(=O)N3CCCC3)ccc21)NCc1ccccc1`, the caspase activation was -0.143% (inactive).
In the case of `COc1ccc(C2C(C#N)=C(N)Oc3cc(N)ccc32)cc1OC` (stereo not given) it was 0.292% (inactive).
Turning to `CC(=O)Nc1cccc(NC(=O)c2ccc3c(c2)CCN3S(C)(=O)=O)c1`, the caspase activation was 0.604% (inactive).
In the case of `CCOC(=O)CC1COCCN1C(=O)c1cc(COc2ccc(F)c(F)c2)on1` (stereo not given) it was -0.113% (inactive); in that of `CC(=O)Nc1ccc(C(=O)OCC(=O)Nc2ccc([N+](=O)[O-])cc2C(F)(F)F)cc1`, 0.347% (inactive).
For the compound `CCOC(=O)c1cnc(-n2nc(C)cc2C)nc1NNc1cc(C)nc(-c2ccccc2)n1`, the caspase activation was -0.244% (inactive).
For `CC1(C)COC(c2cccn2Cc2ccccc2Cl)=N1` the value was -0.0448% (inactive); for `CCOC(=O)/C(=C\c1ccc([N+](=O)[O-])cc1)C(=O)c1cc(C(C)=O)c(Nc2ccccc2)s1`, 46.4% (active); for `CN(Cc1c(F)cccc1Cl)C(=O)CNC(=O)c1ccc2c(c1)OCO2`, -0.444% (inactive).
For `CC[C@H]1CN2CCc3cc(OC)c(OC)cc3[C@@H]2C[C@@H]1C[C@H]1NCCc2cc(OC)c(OC)cc21` the value was 7.26% (active); for `Cc1ccc(CNC(=O)CCS(=O)(=O)c2ccc3c(c2)CC(C)N3C(=O)C2CC2)o1` (stereo not given), 3.53% (inactive); for `Cc1c2cn[nH]c(=O)c2c(C)n1Cc1ccc(F)cc1`, -0.558% (inactive).
Turning to `CN1CCN(CC(=O)C23CC4CC(CC(C4)C2)C3)CC1`, the caspase activation was -0.618% (inactive).
For `O=C(NCc1ccco1)c1ccc([N+](=O)[O-])cc1Cl` the value was 1.19% (inactive); for `C#CCOCCOCCOCCNc1nc(N2CCN(C(=O)[C@H](CCCN=C(N)N)n3cc(C(N)[C@@H](C)CC)nn3)CC2)nc(N2CCN(C(=O)[C@H](CO)n3cc([C@@H](N)C(C)C)nn3)CC2)n1` (stereo not given in full), 0.85% (inactive); for `CC1CCc2[nH]c3ccc(C(=O)N(C)CC(=O)Nc4cccc(F)c4)cc3c2C1` (stereo not given), 0.268% (inactive).
For `COc1ccc(Nc2ccc([N+](=O)[O-])cn2)cn1` the value was -0.342% (inactive).
In the case of `COc1ccc(N2C(=O)/C(=C\c3ccco3)N=C2SCC(N)=O)cc1Cl` it was -0.66% (inactive); in that of `CN(C(=O)CSc1nnc(N)s1)c1c(N)n(Cc2ccccc2)c(=O)[nH]c1=O`, 0.167% (inactive); in that of `Cc1ccc(N/N=C2\COC(C)(C)CC2=O)cc1`, 0.0616% (inactive).
As to `O=C(N/N=C/c1cccc(OCc2ccccc2)c1)c1ccc(Br)o1`, the caspase activation was 0.285% (inactive).
For the compound `Cc1c(Cl)cccc1NC(=O)CSc1ccc(-c2cccnc2)nn1`, the caspase activation is 0.424% (inactive).
In the case of `N#Cc1c(-c2ccc(F)cc2)cc(C2CC2)nc1SCC(=O)c1cccs1` it was -0.105% (inactive); in that of `ON=C1/C(=N\O)CC2(C/C1=N/O)OCCO2`, 0.622% (inactive); in that of `COc1cc(C(=O)NC2CCN(Cc3ccccc3)CC2)cc(Cl)c1OC(C)C`, -0.406% (inactive).
For `CCC1C(=O)NCCN1C(=O)c1ccc2nc(Cc3ccc(OC)cc3)oc2c1` (stereo not given) the value was -0.419% (inactive); for `O=C(c1ccc(F)cc1)c1c[nH]c(C(=O)NCc2cccnc2)c1`, 0.0496% (inactive); for `COc1ccc(S(=O)(=O)N(C)C[C@H]2Oc3ccc(NS(=O)(=O)c4cccs4)cc3CC(=O)N([C@H](C)CO)C[C@H]2C)cc1`, -0.719% (inactive).
For the compound `COc1ccc(CNC(=O)c2cc(C(=O)C3CC3)c[nH]2)cc1`, the caspase activation is -0.0151% (inactive).
For `COc1cc2c(cc1OC)C(C(=O)Nc1cc(C)c(OC)c(C)c1)CC(=O)N2` (stereo not given) the value was 0.803% (inactive).
As to `CC(C)(C)OC(=O)N[C@H](C(=O)OC(C)(C)C)c1ccc(Br)cc1`, the caspase activation is -0.98% (inactive).
Turning to `O=c1c(-c2ccccc2Cl)c[nH]n1-c1ccccc1`, the caspase activation was -1.88% (inactive).
For `C=CCOc1c(CNn2cn[nH]c2=S)cccc1OC` the value was 0.398% (inactive).
For `Cc1cc(-n2cnc(-c3cn(C)nc3C)n2)no1` the value was 0.762% (inactive); for `COc1cc(/C=C/C(=O)OCC(=O)c2ccccc2)cc(OC)c1OC`, 0.0945% (inactive); for `Cc1cccc(N2CC(C(=O)Nc3ccccc3N3CCCC3)CC2=O)c1C` (stereo not given), -0.198% (inactive).
In the case of `CCCCCn1c(=O)c(C(=O)OCC)c(Cl)c2ccccc21` it was 0.0442% (inactive).
Regarding `CCCS(=O)(=O)N1CCN=C1SCc1cccc(F)c1`, the caspase activation is -0.156% (inactive).
In the case of `Cc1cccc(OCCNC(=S)NC(=O)c2cccnc2)c1` it was 0.352% (inactive).
As for `O=C1Nc2c(Br)cc(Br)cc2C1(O)N1CCOCC1` (stereo not given), the caspase activation is -1.16% (inactive).
For the compound `COC(=O)c1ccc(COc2ccc(/C=N/NC(=O)C(=O)Nc3ccc(OC)cc3)cc2OC)o1`, the caspase activation was 0.365% (inactive).
In the case of `CCc1ccc(/C=N/NC(=O)c2ccc(OC3CCCC3)cc2)s1`, the caspase activation was -0.334% (inactive).
On to `O=C(O)c1cc2ccccc2c(=O)s1`, for which the caspase activation was 1.64% (inactive).
As for `Cc1cc(=O)[nH]c(S)c1C#N`, the caspase activation is 0.51% (inactive).
Take `O=S(=O)(c1ccccc1)N(Cc1cccc(F)c1)c1ccccc1`: the caspase activation is 0.447% (inactive).
For `O=C(CN(Cc1ccccc1)C(=O)CCC(=O)Nc1ccccn1)NCCc1ccccc1` the value was -0.282% (inactive).
For `CC(C)n1cnc2c(NCc3ccccc3)cc(N[C@@H](CO)Cc3ccccc3)cc21` the value was -2.12% (inactive); for `Nc1ccccc1SC(C[N+](=O)[O-])c1ccccc1` (stereo not given), 9.45% (active); for `COCCNc1ccc(-c2n[nH]c(=O)c3ccccc23)cc1[N+](=O)[O-]`, -1.33% (inactive).
For `NC(=O)COC(=O)c1cc(S(=O)(=O)N2CCN(c3ccccc3)CC2)ccc1Cl` the value was 0.691% (inactive); for `COc1ccc(C2CC(=O)C=C(NCC3CCCO3)C2)cc1` (stereo not given), 1.09% (inactive); for `O=c1cc(CN2CCN(c3cccc(Cl)c3)CC2)c2cc3c(cc2o1)CCCC3`, 0.443% (inactive).
For the compound `CC(NCC(=O)Nc1ccccc1C(=O)NC1CC1)c1ccccc1Cl` (stereo not given), the caspase activation was 0.355% (inactive).
In the case of `CSc1ccc(/C=C2\NC(=O)NC2=O)cc1`, the caspase activation was -0.861% (inactive).
In the case of `Cc1ccc(-n2ncc3c2CC(C)(C)CC3NC(=O)Cc2c(C)noc2C)cc1` (stereo not given) it was 1.06% (inactive).
`Cc1ccccc1N1CCN(C2CCCN(C(=O)c3ocnc3C)C2)CC1` (stereo not given): the caspase activation was 0.888% (inactive).
`CNc1[nH]ncc1[N+](=O)[O-]`: the caspase activation is -0.643% (inactive).
In the case of `CCOCCn1[nH]c2ccccc2c1=O`, the caspase activation is -0.169% (inactive).
With `Cc1ccc(NC(=O)c2ccc(Oc3ncccn3)cc2)cc1`, the caspase activation is -1.4% (inactive).
`COc1ccc2c(c1)CCNC2Cc1ccc(OC)c(O)c1` (stereo not given): the caspase activation was 2.35% (inactive).
With `CCCCC(O)(CCCC)C(=O)NN(C(=O)CCl)c1ccccc1`, the caspase activation was 0.273% (inactive).
In the case of `COC(=O)[C@H]1Cc2cnoc2C[C@]1(C)C(=O)O` it was -0.157% (inactive).
In the case of `Cc1cc(OCCN2CCCC2)cc(C(C)C)c1` it was 0.0914% (inactive).
Take `COc1ccc(-c2cnc(SCCNC(=O)c3ccc4c(c3)OCO4)[nH]2)cc1`: the caspase activation is 1.35% (inactive).
As for `CCOc1ccc(NC(=O)CC2C(=O)N(c3ccccc3)C(=O)N2CCOC)cc1` (stereo not given), the caspase activation was 0.358% (inactive).
